Compound activity: PubChem BioAssay, several laboratories
DAT uptake mod: human DAT dopamine uptake with cocaine, either direction | Q01959 | AID 449768 | B-score at 10 µM | 1.3% of 110,000 active | LLC-PK1 hDAT cells, [14C]-dopamine uptake with cocaine IC80; actives deviate in either direction;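 active means Z score or B-score, a plate-position-corrected score, falls beyond the plate's 99.7% confidence bounds, in either direction; inactive means both scores lie inside the 99.7% bounds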;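 further: scored against the spread of the other compound wells on the same plate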
PostGolgi yeast: growth inhibition of a yeast mutant, post-Golgi transport screen | post-Golgi transport phenotypic cell assay | inhibition, % at 10 µM | 0.9% of 98,000 active | AID 739;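 further: yeast cells grown in 1536-well plates; yeast grown about 18 h at 30C before absorbance read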
Cav3 T inh: blocks human Cav3.2 T-type calcium channel; O95180; B-score at 10 µM; 4% of 100,000 active; Cav3.2-expressing cells, Fluo-4 calcium fluorescence FDSS; stronger effect = lower value;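 active means single-dose well whose peak fluorescence ratio is a statistical outlier from its plate by either plate-standardised score or position-corrected B-score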
TNAP act mid DEA: activates human TNAP at intermediate phosphate acceptor concentration | activation factor at 20 µM | 64,000 tested, under 10 active | purified TNAP, CDP-star luminescence, 100 mM DEA, 30 min; stronger effect = higher value; scale: 0 levamisole-inhibited, 1 vehicle-only enzyme;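 active means activation factor of at least 2 at 20 µM, relative to controls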
PostGolgi ctrl: inhibits growth of the yeast control strain; efflux-deficient yeast background strain, growth absorbance A615, 16 h; inhibition, % at 10 µM; 5% of 98,000 active; AID 738
Smad3 FoxH1 inh: Smad3 (human) transcription factor binding inhibition | P84022 | TR-FRET Smad3/Dy647-FoxH1 peptide binding, europium anti-His | 0.29% of 88,000 active | inhibition, % at 25 µM | AID 630;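 active means compounds that reduce the energy-transfer binding signal between the protein and its labelled peptide by more than half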;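 further: 0% = Smad3 plus labelled peptide maximal FRET and 100% = peptide-only background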
Target sequence (P84022 whole entry, looked up): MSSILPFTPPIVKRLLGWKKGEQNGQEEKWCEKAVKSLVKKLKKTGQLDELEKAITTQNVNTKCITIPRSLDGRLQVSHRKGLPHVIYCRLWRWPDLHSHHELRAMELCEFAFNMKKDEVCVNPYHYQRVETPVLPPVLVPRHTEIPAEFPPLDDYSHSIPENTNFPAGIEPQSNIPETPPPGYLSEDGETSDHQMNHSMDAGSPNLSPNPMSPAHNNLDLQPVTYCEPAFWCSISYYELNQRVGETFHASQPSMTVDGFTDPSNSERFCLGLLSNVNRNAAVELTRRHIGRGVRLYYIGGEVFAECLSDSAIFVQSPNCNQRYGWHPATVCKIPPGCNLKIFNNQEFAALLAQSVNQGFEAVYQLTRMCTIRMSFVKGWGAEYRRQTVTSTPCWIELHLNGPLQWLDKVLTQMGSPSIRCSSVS
Numbers without * were called inactive; x = not tested or not shown. Sampled rows, rich in hits. Any-hit rate of the full collection: about 8.7%. Unless noted, no stated cut-off is given here; in the data, active means inhibition above about 30%; inactive means the rest.

SMILES	DAT uptake mod	PostGolgi yeast	Cav3 T inh	TNAP act mid DEA	PostGolgi ctrl	Smad3 FoxH1 inh
O=C(N[C@@H](Cc1ccccc1)C(=O)OCc1ccccc1)c1nc[nH]c1C(=O)NCc1ccccc1	1.6*	x	0.036	x	x	x
CCN1CCN(S(=O)(=O)c2ccc(Cl)c(C(=O)Nc3nnc(CC(C)C)s3)c2)CC1	0.15	-2	0.86	x	21	0
CCOC(=O)CCSc1nc(-c2ccccc2)cc(C(F)(F)F)n1	0.28	x	-0.001	x	x	7
O=C(CNC(=O)c1ccccc1F)NC1CC1	0.082	x	0.2	1	x	-9
COc1ccc(-c2noc(CSc3nc4ccccc4c(=O)n3-c3ccccc3)n2)cc1	0.67	-1	-2.4	0.9	20	8
CSc1ccc(NC(=O)NCCCN2CCN(c3ccccc3F)CC2)cc1	-0.19	-10	-2.9	1	22	7
Clc1cc(NCc2cccs2)ccc1N1CCOCC1	-1	-8	-1.3	1	-2	16
Cc1ccc2[nH]c(C(=O)O)c(-c3ccccc3)c2c1	0.87	20	-2.3	0.9	0	5
CCn1c(O)c(/C=N/n2cnnc2)sc1=S	-0.53	6	0.82	0.9	30*	9
CCOC(=O)N1CCN(C(=O)c2ccc3c(=O)n(Cc4ccccc4)c(=S)[nH]c3c2)CC1	0.31	-8	-2.8	1.1	10	23
O=C(O)CCn1c2c(c3ccccc31)CCCC2	0.59	2	0.71	x	48*	3
C/C(=N\OC(=O)c1ccc(Cl)cc1)c1nccs1	-2.8*	9	-0.2	x	12	x
CCOC(=O)C1CCN(C(=O)c2ccc(Cl)c(S(=O)(=O)N3CCOCC3)c2)CC1	0.17	4	0.69	0.9	-5	3
COc1ccc(OC)c(C2=NOC(C(=O)Nc3cc(C)nn3-c3ccccc3)C2)c1 (stereo not given)	0.3	-3	0.36	0.9	41*	x
O=C(CN1CCCN(S(=O)(=O)c2ccc(F)cc2)CC1)Nc1ccccc1Br	3.2*	8	-3.2	0.7	41*	-1
COc1ccc2[nH]cc(CCNC(C)=O)c2c1	0.15	x	x	x	x	x
CCn1c2ccccc2c2nnc(SCC(=O)c3ccccc3)nc21	0.83	-1	0.11	0.9	6	5
CC(C)c1cc(C(N)=O)c(NC(=O)c2cccc(COc3ccc(Cl)cc3)c2)s1	x	-6	x	x	27	x
COc1ccc(C2C(Oc3ccccc3C)C(=O)N2Cc2ccc(F)cc2)cc1OC (stereo not given)	-0.32	-6	-4.7*	x	10	x
COc1ccc(-c2c(C#N)c(N)nc3c2c(=O)n(C)c(=O)n3C)cc1Cl	-0.045	x	0.29	x	x	8
CC(C(=O)Nc1ccc(C(=O)O)cc1)N1C(=O)c2ccccc2C1=O (stereo not given)	-0.72	10	-0.015	1	-7	-2
Cc1nn(-c2ccccc2)c(Cl)c1/C=C1\SC(=S)NC1=O	-4.4*	21	-4.5*	x	26	19
COc1ccc(N2CCN(C(c3cccs3)C(C)NS(=O)(=O)c3ccccc3)CC2)cc1 (stereo not given)	x	3	x	0.9	39*	0
CCc1ccc2oc(-c3cc(N)ccc3O)nc2c1	-0.63	22	1.3	1	53*	13
N/C(=N\S(=O)(=O)c1ccc(Cl)s1)c1ccccc1	-0.23	21	-5.8*	0.9	1	15
SMILES	DAT uptake mod	PostGolgi yeast	Cav3 T inh	TNAP act mid DEA	PostGolgi ctrl	Smad3 FoxH1 inh
Cc1ccc(O)c(C(=O)c2cnn(C(=O)Cc3csc(C)n3)c2)c1	0.0026	1	-1.3	0.9	-5	-6
Cc1ccc(S(=O)(=O)NNC(=O)C2Cc3c(ccc4ccccc34)O2)cc1 (stereo not given)	-8.5*	12	-2.2	x	14	x
Clc1ccccc1CSc1nnc(-c2ccccn2)n1Cc1ccco1	0.54	0	-3.1	0.9	13	6
COc1ccc(-c2cc(-c3ccc(F)cc3)nc(N3CCN(C)CC3)n2)cc1	-0.78	20	-0.0031	1	32*	9
O=C(N/N=C/c1c[nH]c2ccccc12)c1ccn(Cc2ccc(Cl)cc2Cl)n1	x	6	x	x	10	x
Cc1cc(Cl)ccc1Oc1cccc(C(=O)/C(C#N)=C/N(C)C)c1	1.2	5	-0.12	x	65*	-1
CCOc1ccc(C2=CS/C(=C(\C#N)c3nnc4n3CCCCC4)N2CC)cc1	2.3	2	-0.17	0.9	25	11
O=C(CCc1nc2ccccc2[nH]1)Nc1ccccc1F	0.89	x	0.49	x	x	x
OC(CN(c1ccccc1)c1ccccc1)Cn1cnc2ccccc21 (stereo not given)	-0.016	-1	-5*	0.9	32*	-14
Cc1ccc(S(=O)(=O)N2CCN(C(=O)c3ccccc3)C2C(C)C)cc1 (stereo not given)	0.067	1	-1.1	0.9	31*	14
O=[N+]([O-])c1nn(-c2ccc3c(c2)OCCO3)n(O)c1=Nc1ccc(Cl)cc1	-0.78	40*	-2.2	x	57*	x
CC(=O)N(CC1CCCO1)c1nnc(-c2ccccn2)s1 (stereo not given)	0.36	5	0.87	0.9	6	-4
Cc1nc2ccccc2c2oc(C(=O)N3CCN(C(=O)c4ccco4)CC3)cc12	0.84	-3	0.17	0.9	-2	0
CCCOC(=O)C1=C(C)NC2=C(C(=O)C(C(=O)OC)C(C)C2)C1c1ccc(N(CC)CC)cc1 (stereo not given)	-1.3	4	-7.3*	1	2	11
O=C(N/C(=N\O)c1ccccc1)Nc1ccc(Cl)cc1	0.23	4	-5*	0.9	1	8
O=C(CN(C(=O)Cn1nnc(-c2cccs2)n1)c1cnc2ccccc2c1)NCC1CCCO1 (stereo not given)	0.72	-2	0.042	1.1	2	2
Cc1c(NC(=O)C(C)Oc2ncnc3ccccc23)c(=O)n(-c2ccccc2)n1C (stereo not given)	0.089	1	0.41	0.8	-2	-2
Cc1ccc(C(=O)c2coc3ccc(OCC(=O)O)cc23)cc1	0.41	3	0.0059	0.9	11	1
CCCN(CC1CC1)C(=O)CSc1ncnc2sc(C)c(C)c12	0.68	-6	-5.2*	x	37*	21
Cn1nc(C(F)(F)F)c2cc(NC(=O)OCc3ccc(C(C)(C)C)cc3)sc21	1.1	-5	-2.5	x	38*	-16
COc1ccc(CNC(=O)C2CC(c3ccc(F)cc3)=NO2)cc1 (stereo not given)	0.55	-2	-0.59	1	16	-5
COc1ccc(N2CC(C(=O)Nc3ccc(F)cc3F)CC2=O)cc1 (stereo not given)	0.053	4	0.26	1	-1	8
Oc1c(C(Nc2nc3ccccc3s2)c2ccco2)ccc2cccnc12 (stereo not given)	0.42	9	-3.1	1.1	11	6
Fc1ccc(-c2nnc3ccc(N4CCc5ccccc5C4)nn23)cc1	0.52	-3	0.72	1	59*	-14
CCn1c(SCC(=O)N2CCC(C(N)=O)(N3CCCCC3)CC2)nc2ccccc2c1=O	x	x	x	0.9	x	11
